# Results filed as inconclusive are left out. Calls of active or inactive are those of the source. Calls follow the shape of the dose curve; as a rule, active = well fitted activation curve with a large enough effect; inconclusive = small, poorly fitted or top-dose-only effect; inactive = no such curve, though single readings can be large or run the other way.
# Assay: Extended Characterization of HPGD Inhibitors: PGE2 Assay in LNCaP Cells
# Conditions: PGE2 HTRF level, 16 h; series mostly up to 100 µM
# Source text: The central role of HPGD is to inactivate prostaglandins such as prostaglandin E2 (PGE2) or prostaglandin D2 (PGD2). These prostaglandins are involved in a number of processes, including inflammation, differentiation, and cellular signaling, which makes HPGD an important target for pharmacological intervention. A number of prostaglandins of particular biological interest have been identified as substrates of HPGD. […] Over-production of PGE2 has been reported to promote tumor-associated neovascularization, cell proliferation, and tumor growth. […] In this orthogonal assay, we set out to measure if compounds were able to increase PGE2 production NIH Chemical Genomics Center [NCGC] NIH Molecular Libraries Probe Centers Network [MLPCN] MLPCN Grant: MH084681 Assay Submitter (PI): Structural Genomics Consortium
# A549 cells, LNCaP cells or media were dispensed in 384-well plates (ProxiPlate-384 Plus, PerkinElmer, Shelton, CT) at 5,000 cells/9.9 uL/well using a CappAero384 multichannel pipette (Odense, Denmark). Separately on the plate, 10 uL of PGE2 calibration standards at a starting assay concentration of 5,000 pg/mL (1:2 dilution, 12-points, n = 1, prepared in media, Cisbio, Bedford, MA) were dispensed. Compounds (100 nL, final concentration range from 41.9 nM to 100 uM) were transferred using an ATS Acoustic Liquid Dispenser (EDC Biosystems, Fremont, CA). After being mixed using an automated liquid handler (CyBio, Jena, Germany), samples were incubated (37 deg C, 5% CO2, under a humidified atmosphere) for 16 hours. PGE2 labeled conjugates were added to each well, first 5 uL of PGE2-d2, followed by 5 uL of anti-PGE2-cryptate, centrifuged (1,500 rpm, 15 sec) and incubated (RT, protected from light) for 5 hours. Time-resolved fluorescence intensity (320 nm excitation, 615 and 665 nm emission) was measured using an Envision plate reader (PerkinElmer). Data was expressed as the ratio of 665 nm/615 nm emissions. Concentration (pg/mL) of samples were calculated from a 4-parameter logistic calibration curves of the PGE2 standards.
row,Structure (SMILES),Potency
1,Cc1cccc(-n2cnc3cc(C(=O)N4CCCC4)ccc32)c1,55.8 µM (active)
2,Clc1ccccc1CSc1nc2ncc(Br)cc2[nH]1,44.3 µM (active)
3,COc1ccccc1-n1cnc2cc(C(=O)N3CCCCC3)ccc21,1.76 µM (active)
4,O=[N+]([O-])c1cccc(CSc2nc3ncc(Br)cc3[nH]2)c1,inactive
5,Cc1cccc(-n2cnc3cc(C(=O)NC(C)(C)C)ccc32)c1,inactive
6,Cc1cc(-c2nnc3n2CCCCC3)c(C)n1-c1ccc(Br)cc1,2.8 µM (active)
7,Cc1cccc(-n2cnc3cc(C(=O)NC4CCCCC4)ccc32)c1,22.2 µM (active)
8,O=C(c1ccc2c(c1)ncn2-c1cccc(Cl)c1)N1CCCCC1,0.222 µM (active)
9,O=[N+]([O-])c1ccc(CSc2nc3ncc(Br)cc3[nH]2)cc1,2.22 µM (active)
10,Brc1cnc2nc(SCc3ccccc3)[nH]c2c1,44.3 µM (active)
11,CC(C)c1cccc(-n2cnc3cc(C(=O)N4CCCCC4)ccc32)c1,2.8 µM (active)
12,CC(C)(C)c1ccc(-n2cnc3cc(C(=O)N4CCCCC4)ccc32)cc1,4.43 µM (active)
13,FC(F)(F)c1cccc(CSc2nc3ncc(Br)cc3[nH]2)c1,35.2 µM (active)
14,COc1ccc(-n2cnc3cc(C(=O)N4CCCCC4)ccc32)cc1,0.884 µM (active)
15,Cc1cccc(-n2cnc3cc(C(=O)N4CCC(c5ccccc5)CC4)ccc32)c1,inactive
16,O=[N+]([O-])c1ccccc1CSc1nc2ncc(Br)cc2[nH]1,0.352 µM (active)
17,CC(C)(C)n1cnc2cc(C(=O)N3CCCCC3)ccc21,0.884 µM (active)
18,Cc1cc(-c2nnc3n2CCCC3)c(C)n1-c1ccccc1,7.03 µM (active)
19,CCCCn1cnc2cc(C(=O)N3CCCCC3)ccc21,4.43 µM (active)
20,Cc1cc(-c2nnc3n2CCCCC3)c(C)n1-c1ccc(Cl)c(Cl)c1,0.352 µM (active)

row,Structure (SMILES),Potency
1,N#Cc1ccccc1CSc1nc2ncc(Br)cc2[nH]1,35.2 µM (active)
2,Cc1cc(-c2nnc3n2CCCCC3)c(C)n1-c1ccc(C(F)(F)F)cc1,3.52 µM (active)
3,Clc1ccc(CSc2nc3ncc(Br)cc3[nH]2)cc1,14 µM (active)
4,Clc1cccc(CSc2nc3ncc(Br)cc3[nH]2)c1,44.3 µM (active)
5,Cc1cc(-c2nnc3n2CCCCC3)c(C)n1-c1ccc(F)cc1,3.52 µM (active)
6,CCOC(=O)c1ccc(-n2cnc3cc(C(=O)N4CCCCC4)ccc32)cc1,inactive
7,Cc1cccc(-n2cnc3cc(C(=O)N4CCC(C#N)CC4)ccc32)c1,inactive
8,Cc1cc(-c2nnc3n2CCCCC3)c(C)n1-c1cccc(C#N)c1,1.76 µM (active)
9,N#Cc1ccc(CSc2nc3ncc(Br)cc3[nH]2)cc1,22.2 µM (active)
10,O=C(c1ccc2c(c1)ncn2-c1cccc(C(F)(F)F)c1)N1CCCCC1,2.8 µM (active)
11,Fc1ccc(CSc2nc3ncc(Br)cc3[nH]2)cc1,35.2 µM (active)
12,O=C(c1ccc2c(c1)ncn2-c1ccccc1)N1CCCCC1,0.28 µM (active)
13,CC(C)(C)c1ccc(CSc2nc3ncc(Br)cc3[nH]2)cc1,35.2 µM (active)
14,Cc1ccc(-n2cnc3cc(C(=O)N4CCCCC4)ccc32)cc1,0.443 µM (active)
15,Cc1ccccc1CSc1nc2ncc(Br)cc2[nH]1,22.2 µM (active)
16,Brc1cnc2nc(SCc3cccnc3)[nH]c2c1,7.03 µM (active)
17,Cc1cccc(-n2cnc3cc(C(=O)N4CCCCCC4)ccc32)c1,1.76 µM (active)
18,O=C(c1ccc2c(c1)ncn2-c1ccc(Cl)cc1)N1CCCCC1,0.884 µM (active)
19,Cc1cccc(-n2cnc3cc(C(=O)N4CCCC(C(F)(F)F)C4)ccc32)c1 (stereo not given),1.76 µM (active)
20,Brc1cnc2nc(SCc3ccccn3)[nH]c2c1,11.1 µM (active)

# — PubChem BioAssay AID743172 (National Center for Advancing Translational Sciences (NCATS), 2013)
